# Measurements from PubChem BioAssay (NCATS).
# Inconclusive results are not listed. Activity calls are given as the source filed them. Calls come from the whole dose curve; as a rule, active = well fitted inhibition curve with a large enough effect; inconclusive = small, poorly fitted or top-dose-only effect; inactive = flat fitted curve, though single readings scatter.
# Tested on: CRL-7250
# Assay: qHTS assay to identify novel small-molecules to repurpose for Merkel cell carcinoma treatment (AID 1296009); note: nearly all actives have a fitted effect of over 60% in size
# Details: MCC and control cell lines, CellTiter-Glo viability, 72 h; at 44.8 µM (top of the series) unless noted
# Outline: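 Cells were incubated with compound for 72 hr at 37 degree celsius before CellTiter-Glo addition. Luminescence was normalized with no-cell wells as full cytotoxicity and DMSO as baseline.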
row,Structure (SMILES),outcome
1,CCCOC(=O)c1ccc(N)cc1,inactive
2,CC(C)(C)c1ccc(C(O)CCCN2CCC(C(O)(c3ccccc3)c3ccccc3)CC2)cc1 (configuration not stated),inactive
3,CC1=CC(=O)c2ccccc2C1=O,inactive
4,NCCc1cnc[nH]1,inactive
5,CCN(CC)C(=O)c1cccc(C)c1,inactive
6,CC(=O)SC[C@@H](Cc1ccccc1)C(=O)NCC(=O)OCc1ccccc1,inactive
7,CC(C)Cn1cnc2c1c(=O)n(C)c(=O)n2C,inactive
8,O=C(O)Cc1ccc2c(c1)C(=O)c1ccccc1CO2,inactive
9,O=C(Nc1ccc(C(=O)O)c(O)c1)c1ccccc1,inactive
10,CCCC(=O)OC[C@@H](OC(=O)CCC)[C@@H](OC(=O)CCC)[C@H](Cn1c2nc(=O)[nH]c(=O)c-2nc2cc(C)c(C)cc21)OC(=O)CCC,inactive
11,COc1cc2[nH]c(=O)[nH]c(=O)c2cc1OC,inactive
12,CC(=O)[C@H]1CC[C@H]2[C@@H]3CC=C4C[C@@H](O)CC[C@]4(C)[C@H]3CC[C@]12C,inactive
13,COc1cc(NS(=O)(=O)c2ccc(N)cc2)ncn1,inactive
14,CN1C[C@H](C(=O)N[C@]2(C)O[C@@]3(O)[C@@H]4CCCN4C(=O)[C@H](Cc4ccccc4)N3C2=O)C[C@@H]2c3cccc4[nH]cc(c34)C[C@H]21,inactive
15,O=C(CCCN1CCN(c2ccccn2)CC1)c1ccc(F)cc1,inactive
16,CCC(C)(C)c1ccc(CC(C)CN2C[C@@H](C)O[C@@H](C)C2)cc1 (some centres not stated),inactive
17,CC(C)(C)c1ccc(C(=O)CCCCl)cc1,inactive
18,CCCCNc1cc(C(=O)O)cc(S(N)(=O)=O)c1Oc1ccccc1,inactive
19,CC1(C)CO[C@@H](CC(=O)O)CN1,inactive

row,Structure (SMILES),outcome
1,COc1cccc(N(C)C(=S)Oc2ccc3c(c2)CCCC3)n1,inactive
2,OC1C(O)C(O)C(O)C(O)C1O (configuration not stated),inactive
3,Nc1ccc(N=Nc2ccccc2)c(N)n1,inactive
4,N#Cc1cc(NC(=O)C(=O)O)c(Cl)c(NC(=O)C(=O)O)c1,inactive
5,CN(C)CCN(Cc1ccccc1)c1ccccn1,inactive
6,CC(C)C(=O)OCc1cccc(OC(=O)[C@@H]2N3C(=O)[C@@H](NC(=O)Cc4ccccc4)[C@H]3SC2(C)C)c1,inactive
7,C=C1c2cccc(O)c2C(O)=C2C(=O)[C@]3(O)C(O)=C(C(N)=O)C(=O)[C@@H](N(C)C)[C@@H]3[C@@H](O)[C@H]12,inactive
8,O[C@@H](COc1cccc2ncccc12)CN1CCN(C2c3ccccc3[C@@H]3[C@H](c4ccccc42)C3(F)F)CC1 (some centres not stated),inactive
9,Cc1nc2sccn2c(=O)c1CCN1CCC(=C(c2ccc(F)cc2)c2ccc(F)cc2)CC1,inactive
10,CCCCCC(N)=O,inactive
11,COc1ccc2[nH]c(S(=O)Cc3ncc(C)c(OC)c3C)nc2n1 (configuration not stated),inactive
12,CCCCC(=O)O[C@]1(C(=O)CO)[C@@H](C)C[C@H]2[C@@H]3CCC4=CC(=O)C=C[C@]4(C)[C@@]3(F)[C@@H](O)C[C@@]21C,inactive
13,Cn1cnc2c1c(=O)[nH]c(=O)n2C,inactive
14,NC(N)=NC(=O)c1nc(Cl)c(N)nc1N,inactive
15,O=S1(=O)OC(c2ccc(O)cc2)(c2ccc(O)cc2)c2ccccc21,inactive
16,CN(C)C(=O)Oc1cccc([N+](C)(C)C)c1,inactive
17,CO/N=C(\C(=O)O)c1csc(NC(=O)CCl)n1,inactive
18,O=C(c1ccc(F)cc1)C1CCN(CCn2c(=O)[nH]c3ccccc3c2=O)CC1,inactive
